Results: PubChem BioAssay AID2546 (National Center for Advancing Translational Sciences (NCATS), 2010)
In all, about 310,000 compounds went through this assay and about 11,000 (3.5%) were called active. Where a call stands in place of a potency, no number is given. About 8% were inconclusive and are not listed. The call rests on the fitted dose curve; in most records, active means well fitted inhibition curve with a large enough effect; inconclusive means small, poorly fitted or top-dose-only effect, or effect the other way; inactive means flat fitted curve, though single readings scatter. This excerpt belongs to a sample that is enriched for actives.

Test: VP16 counterscreen qHTS for inhibitors of ROR gamma transcriptional activity;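 further: Gal4-VP16 expression switched on by copper sulfate through the metallothionein promoter; nearly all actives have a fitted effect of over 50% in size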
Conditions: Drosophila S2 Gal4-VP16 UAS-luciferase, luminescence, 20 h; series mostly up to 53.6 µM
Potency means the concentration at half of the fitted maximal effect.

Compound	Potency
C/C(=N/NC(=S)Nc1ccccc1)c1ccc2c(c1)OCO2	4.47 µM (active)
O=C(NNC1=NCCC1)c1cccc(S(=O)(=O)N2CCCCC2)c1	10 µM (active)
Cc1cc(-c2ccc(S(=O)(=O)N3CCN(c4cccc(C(F)(F)F)c4)CC3)s2)on1	inactive
CCc1ccc(NC(=O)CN2CCC(C(=O)c3ccc(OC)cc3)CC2)cc1	inactive
Cc1cc(SCC(=O)c2ccccc2)nc(SCC(=O)c2ccccc2)n1	inactive
COc1cccc(NC(=O)c2ccc(S(=O)(=O)N(C)C)cc2)c1	inactive
Brc1ccc2ncnc(NCc3cccnc3)c2c1	inactive
CC1CCCCN1S(=O)(=O)c1ccc(C(=O)Nc2nnc(-c3cccs3)o2)cc1 (stereo unspecified)	0.891 µM (active)
Cc1ccc(NC(=O)c2c(NC(=O)CCC(=O)O)sc3c2CCCCC3)cc1	inactive
O=C(Nc1ccccc1)c1nnsc1S(=O)(=O)c1ccc(Cl)cc1	11.2 µM (active)
Cc1[nH]c2ccccc2c1C(=O)CN1CC(C)CC(C)C1 (stereo unspecified)	inactive
O=C(CNC(=O)c1ccc(Br)o1)NCC1CCCO1 (stereo unspecified)	inactive
Cc1csc(NC(=S)Nc2cccc(Cl)c2)n1	1 µM (active)
S=C(NCc1ccc(Cl)cc1)NC1CCCCC1	7.94 µM (active)
CCCC(C)c1nnc(NC(=O)C2CC(=O)N(c3ccc(OCC)cc3)C2)s1 (stereo unspecified)	inactive
CN(CCc1ccccn1)C(=O)c1ccc(OC2CCN(CCc3ccccc3)CC2)cc1	inactive
Cc1cc(=O)n2nc(N3CCC(C(=O)Nc4c(F)c(F)c(F)c(F)c4F)CC3)sc2n1	inactive
Clc1ccc(C(Cn2ccnc2)OCc2ccsc2Cl)c(Cl)c1 (stereo unspecified)	15.8 µM (active)
COc1ccc(C(=O)NC(C)c2nccs2)cc1OC1CCN(C(C)C)CC1 (stereo unspecified)	inactive
O=C(CCCN1C(=O)/C(=C/c2ccccc2)SC1=S)Nc1ccc(O)cc1	2 µM (active)
COc1ccc(CNC(=O)C(=O)NCC2OCCN2C(=O)c2ccc(OC)cc2)cc1 (stereo unspecified)	inactive
CC1CCC(NS(=O)(=O)c2ccc3c(c2)CC(=O)N3)CC1 (stereo unspecified)	inactive
CC1(C)Cc2cccc(OCC(=O)NCc3ccccc3)c2O1	inactive
COc1ccc(C(=O)NC(=S)N2CCCCC2c2cccnc2)cc1OC (stereo unspecified)	17.8 µM (active)

Compound	Potency
Cc1cccc(C)c1OCCN1CCOCC1	inactive
COc1cc2[nH]c(=S)n(CCN3CCCCC3C)c(=O)c2cc1OC (stereo unspecified)	inactive
O=S(=O)(NC1CCCCC1N1CCCCC1)c1ccc(Cl)cc1 (stereo unspecified)	inactive
CCNC(=O)N1CCCC(C(=O)c2ccc(-c3ccccc3)cc2)C1 (stereo unspecified)	inactive
CCc1nccn1CCC(=O)N1CCCC(N2CCN(c3ccccc3F)CC2)C1 (stereo unspecified)	inactive
CCOC(=O)CSc1ccccn1	inactive
COc1cc(NS(=O)(=O)c2ccc(N=Cc3c(C)[nH]n(-c4ccccc4)c3=O)cc2)nc(OC)n1	inactive
S=C1SCN(CCN2CCOCC2)CN1Cc1ccccc1	inactive
COc1ccc(C(=O)NCc2nnc(SCC(=O)NC3=NCCS3)n2C)cc1	inactive
Cc1cccc(CCNS(=O)(=O)c2ccc3c(c2)NC(=O)CO3)c1	inactive
COCn1c(C(O)c2ccccc2)cc2ccccc21 (stereo unspecified)	inactive
O=C(Nc1ccc(S(=O)(=O)N2CCOCC2)cc1)c1ccc2ncsc2c1	inactive
CCc1ccc(-n2c(=S)sc3c(=O)n(-c4ccccc4OC)c(=S)[nH]c32)cc1	inactive
O=C(CCl)NNc1cccc(Cl)n1	inactive
COCCN(CCOC)S(=O)(=O)c1ccc(C(=O)Nc2nc3c(s2)CCc2ccccc2-3)cc1	12.6 µM (active)
Cc1cc(C)n(-c2cc(Oc3ccccc3)ncn2)n1	inactive
Cc1cccc(NC(=O)NC(=S)NC(=O)c2ccccc2)c1	5.01 µM (active)
Cc1cccn2c(=O)c3cc(C(=O)NCC4CCCO4)c(=N)n(Cc4ccc(F)cc4)c3nc12 (stereo unspecified)	inactive
CC(C)c1cc(C(=O)N/N=C/C(Br)=C/c2ccccc2)n[nH]1	inactive
CN(C)/N=C/c1cc(Cl)cc([N+](=O)[O-])c1O	inactive
Cc1sc2ncn(CC(=O)NCCCC(=O)N3CCN(c4ccccc4F)CC3)c(=O)c2c1C	inactive
CC(C)c1ccc2c([Si](C)(C)C)c3c(nc2c1)-c1cccc(=O)n1C3	inactive
O=C(c1cc(COc2ccc(F)cc2F)on1)N1CCOCC1	inactive
CCOC(=O)CSc1nc2sc3c(c2c(=O)[nH]1)CC(C)(C)OC3	inactive

Compound	Potency
Cc1ccc(CSc2nsc(C)c2C#N)cc1	inactive
COc1cc(NC(=O)CSc2ccc(-c3cccnc3)nn2)cc(OC)c1	inactive
COc1ccc(N(CC(=O)NCc2ccc(F)cc2)C(=O)CCC(=O)Nc2nccs2)cc1	inactive
COC(=O)CNC(=O)c1cc(-c2ccncc2)nc2ccccc12	inactive
CC1CCCN(S(=O)(=O)c2ccc(-c3ccc(=O)[nH]n3)o2)C1 (stereo unspecified)	inactive
Oc1ccc(-n2nnnc2SCc2c(F)cccc2Cl)cc1	inactive
O=C(Nc1nc(-c2ccc(-c3ccccc3)cc2)cs1)c1cnccn1	2 µM (active)
COc1ccccc1NC(=O)N1CCCC1C(=O)NCc1cccs1 (stereo unspecified)	inactive
Fc1ccc(-c2ccc(NCCN3CCOCC3)nn2)cc1	inactive
CCOC(=O)c1ccc(NC(=O)c2cc(=O)[nH]c3ccccc23)cc1	inactive
COc1ccc(C(=O)Nc2ccc(N3CCC(C)CC3)cc2)cc1Br	inactive
N#Cc1cccc(CN2CCC(=O)N([C@H](CO)c3ccccc3)CC2)c1	inactive
COC(=O)Cc1ccc(OCC(=O)Nc2ccc(OC(F)(F)F)cc2)cc1	inactive
COc1ccc2cc(C(=O)NCC3CCCO3)[nH]c2c1 (stereo unspecified)	inactive
CCOc1ccc(CCNC(=O)Nc2ccccc2)cc1OCC	inactive
CCOc1ccc(C(=O)NC(=S)Nc2ccc(N3CCOCC3)c(Cl)c2)cc1[N+](=O)[O-]	3.98 µM (active)
Cn1c(SCC(=O)N2CCCC2)nnc1-c1cccs1	inactive
CCCCNC(=S)NNC(=O)c1cc(C)on1	11.2 µM (active)
O=C(O)c1cccc(NC(=S)N/N=C/c2c[nH]c3ccccc23)c1	inactive
CCOC(=O)C1(CCOC)CCN(Cc2cc3ccccc3s2)CC1	inactive
Cc1ccccc1-c1n[nH]c(=S)n1/N=C/c1ccc(-c2ccccc2Br)o1	inactive
Cc1nc2sc3c(c2c(=O)n1NC(=O)CCl)CCCC3	inactive
Cc1cccc2c1cnn2C(=O)CCC(=O)NC1CCCCC1	inactive
